The list is not random: actives were taken first. Their share in the collection is about 12%.
Shiga toxin inh: inhibitors of Shiga toxin in Vero cells; Vero cells, Shiga toxin protein synthesis inhibition reporter; inhibition, % at 38.7 µM; actives 9.2% (n = 290,000); AID 2315; in the data active = inhibition mostly above about 28%, no sharp cut-off; inactive = mostly below about 43%; also: 0% is about no effect
Cycloheximide cs: counter-screen hit for Shiga toxin inhibitors, cycloheximide. cell reporter, cycloheximide protein synthesis inhibition counterscreen. max response, %. actives 12% (n = 300,000); in the data active = max response mostly above about 13%, no sharp cut-off; inactive = mostly below about 14%; also: read at 38.3 µM for the half of the compounds with a filed dose; 0% is about no effect
FMDV inh: antivirals against foot and mouth disease virus; actives 1.2% (n = 410,000); Potency, µM (titrated, usually from 57.9 µM), for the others: at the highest dose activity change, negative = inhibition, most hits filed as inhibitors; FMDV antiviral cell-based qHTS; calls by dose curve; tested in HEK293T cells; also: read-out not given here; potency is read from the fitted curve at half-maximal effect; % is scaled to controls: 0 for no effect and ±100 for the full control effect; nearly all actives have a fitted effect of over 45% in size
Sm TGR inh: S. mansoni TGR enzyme inhibition; Q962Y6; purified TGR, DTNB reduction, TNB absorbance 405 nm; Potency, µM (doses to about 114 µM), without a hit: at the highest dose activity change, negative = inhibition, usual class: inhibitors; actives 3% (n = 360,000); AID 485364; active = well fitted inhibition curve with a large enough effect; inconclusive = small, poorly fitted or top-dose-only effect; inactive = no such curve, though single readings can be large or run the other way; also: potency is read from the fitted curve at half-maximal effect; % is scaled to controls: 0 for no effect and ±100 for the full control effect; nearly all actives have a fitted effect of over 60% in size
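First, TGR (20 nM dispensed) and NADPH were mixed with compound. Second, a 15 min room-temperature incubation followed. Third, further NADPH and then DTNB were added to start the reaction. Finally, TNB absorbance was monitored kinetically.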
* = called active by the depositor; ? = inconclusive; . = not tested or not shown; [ ] = remark or other dose.

SMILES	Shiga toxin inh	Cycloheximide cs	FMDV inh	Sm TGR inh
COc1ccc(NS(=O)(=O)NC(=O)c2c(C)n(C)c3ccccc23)cc1	-6	24*	-1%	-11%
O=S(=O)(O)c1cc(O)c(N=Nc2ccc(O)cc2O)c2ccccc12	.	.	28µM*	.
O=C(NCc1ccccc1)c1cc(-c2cccc(O)c2)on1	61*	25*	63%	5%
CN(C)C(=O)c1ccc(-c2ccc3ncnc(NCc4cccs4)c3c2)cc1	.	.	-8%	.
Cc1csc(=Nc2ccccc2)n1Cc1ccco1	31	29*	-1%	?
CC(=O)C1C(c2ccc(O)cc2)NC(=O)NC1(O)C(F)(F)F (stereo not drawn)	-9	-4	-20%	-8%
CN1C(=O)C2(C(C#N)=C(N)N(c3cc(Cl)cc(Cl)c3)C3=C2C(=O)CCC3)c2ccccc21 (stereo not drawn)	-17	-4	-28%	4%
CC(C)CC(=O)NC1CC(=O)N(c2ccc3c(c2)OCCO3)C1 (stereo not drawn)	.	.	-20%	-4%
CCOc1ccc(C2C(=O)N(C3CCCCCC3)CC(=O)N2Cc2ccc(F)cc2)cc1OC (stereo not drawn)	.	.	-10%	6%
CCN(CC)S(=O)(=O)c1ccc2c(c1)N(CC(=O)Nc1ccc(Cl)cc1)C(=O)C1CCCN21 (stereo not drawn)	.	.	-12%	?
O=C(CCS(=O)(=O)c1cccc2nonc12)NC1CCCCCC1	-4	11	36%	45µM*
CCOC(=O)c1c(C)c(-c2ccccc2)n(CC(=O)NC(CC)Cc2ccccc2)c1C (stereo not drawn)	.	.	-19%	6%
N#C/C(=C\c1ccc(N2CCOCC2)o1)c1ccccc1	31	34*	.	1.1µM*
CCOc1ccc(CCNC(=O)CS(=O)Cc2nc(-c3ccc(C)cc3)oc2C)cc1OCC (stereo not drawn)	-1	0	-12%	-24%
CCc1nn2c(-c3ccco3)ccnc2c1-c1ccc(F)cc1	.	.	57%	-2%
O=C(NCCc1ccc(Cl)cc1)c1ccc2c(c1)N(Cc1ccccc1)C(=O)CS2	.	.	?	1%
O=C(c1ccc2c(c1)N(Cc1ccc(Cl)cc1)C(=O)c1ccccc1S2=O)N1CCOCC1 (stereo not drawn)	.	.	-12%	-13%
CN(C)CC(C)(O)c1ccc2c(c1)CN(Cc1cccn1-c1ncccn1)CCO2 (stereo not drawn)	.	.	-10%	.
COC(=O)c1cc(C(=O)OCC(=O)c2ccc3c(c2)NC(=O)CO3)cc([N+](=O)[O-])c1	.	.	?	40µM*
COc1ccc(Br)cc1C(=O)NC(=S)Nc1ccc(Cl)c(C(=O)O)c1	40	-6	0%	-6%
COc1ccc2c(c1)C(c1ccc(N3CCOCC3)cc1)=NNC(c1cccnc1)=N2	-16	2	-20%	-6%
O/N=C1\CCSc2ccc(F)cc21	58*	33*	-13%	-23%
Oc1ccc(N=C/C=C/c2cccc(Br)c2)cc1-c1nc2ccccc2s1	13	32*	2%	40µM*
CC(C)CC(OC(=O)c1ccco1)C(=O)NC1CCCCC1 (stereo not drawn)	18	17*	-3%	-10%
CN(C)c1ncc2nc(-c3ccccc3)c(=O)n(CCC#N)c2n1	.	.	-15%	.
SMILES	Shiga toxin inh	Cycloheximide cs	FMDV inh	Sm TGR inh
Cc1cc(N/N=C/c2cccc(Br)c2)nc2ccccc12	24*	33*	39%	-9%
CCOC(=O)c1ccc(N2C(=O)CC(SCC(=O)Nc3ccc(S(N)(=O)=O)cc3)C2=O)cc1 (stereo not drawn)	14	8	?	?
NS(=O)(=O)c1cccc(C(=O)NC2CCSc3ccccc32)c1 (stereo not drawn)	-1	4	0%	2%
CCOC(=O)C1=C(C)N=C2SC(C)C(=O)N2C1c1ccc(OC(C)=O)c(OC)c1 (stereo not drawn)	6	-1	-5%	50µM*
Cc1ccc(-c2noc(CN(C3CCCCC3)S(=O)(=O)c3ccc(F)cc3)n2)cc1	.	.	-12%	8%
CCOC(=O)c1ccc(NCc2nc3ccccc3[nH]2)cc1	73*	53*	-15%	-3%
COc1ccc(OCC(O)CNC(=O)c2ccccc2C(=O)O)cc1 (stereo not drawn)	-5	10	22%	6%
Cc1ccsc1/C=N\NC(=O)c1cc(C(C)(C)C)[nH]n1	104*	24*	58%	.
Cc1c2cnn(-c3ccccc3)c(=O)c2c(C)n1CCCC(=O)Nc1cc(F)ccc1F	.	.	-15%	-2%
S=C(NCC1CCCO1)N1CCN(c2nc(-c3ccc(Cl)cc3)cs2)CC1 (stereo not drawn)	-7	-2	16µM*	9%[57.1 µM]
CC(C)c1ccc(NC(=O)CN2C(=O)COc3ccc(S(=O)(=O)N4CCCCC4)cc32)cc1	.	.	24%	1%
COc1ccc(NC(=O)C(NC(=O)Cc2cccs2)c2ccc(OC)cc2)cc1 (stereo not drawn)	.	.	22%	2%
O=C(Nc1ccccn1)C1COc2ccccc2O1 (stereo not drawn)	64*	32*	.	2%
CN(C)C(=O)Oc1cccc(-c2cn3cc(Cl)ccc3n2)c1	58*	43*	34%	0%
Cc1ccccc1OCC(=O)Nc1ccc(C(=O)OCc2cc(=O)n3ccsc3n2)cc1	.	.	?	-3%
Cc1ccc2c(c1)sc1ncc(NC(=O)c3ccc(F)cc3)c(=O)n12	39	12	.	-2%
O=C1CSC(=S)N1/N=C/c1ccc2c(c1)OCCO2	57*	35*	?	7.1µM*
Cc1nc(N2CCOCC2)nc(Oc2ccccc2)c1[N+](=O)[O-]	9	1	-25%	7.1µM*
c1ccc(NC2=Nc3ccccc3CC2)cc1	45*	37*	31%	0%
CCc1nn2c(=O)cc(COC(=O)CNC(=O)c3ccccc3)nc2s1	.	.	-11%	-1%
Cc1ccc(N2C(=O)[C@@H]3[C@H](C2=O)C2CCCN2[C@@H]3C(=O)c2ccccc2)cc1 (stereo partly drawn)	41	27	0%	32µM*
Cc1cc(NC(c2cccnc2)c2c(C)[nH]c3ccccc23)no1 (stereo not drawn)	-2	-2	2%	2.8µM*
O=C(Nc1nc(-c2ccco2)c(-c2ccco2)s1)C1CC(=O)N(c2ccc3c(c2)OCCO3)C1 (stereo not drawn)	0	12	?	11µM*
CC(/C=C/C(=O)NO)=C\[C@@H](C)C(=O)c1ccc(N(C)C)cc1	28	-4	.	.
Cc1cccc(NC(=O)CSc2nc3ccccc3nc2N2CC(C)OC(C)C2)c1 (stereo not drawn)	11	11*	0%	9%
SMILES	Shiga toxin inh	Cycloheximide cs	FMDV inh	Sm TGR inh
CCOC(=O)NCc1ccc2[nH]c(C)cc2c1	24*	18*	?	?
COc1ccccc1NC(=O)c1nnn(-c2ccc(F)cc2)c1C	.	.	-2%	8%
Clc1ccc(SCc2cc(-c3ccccc3)no2)cc1	2	0	6%	2%
Cc1ccccc1N1C(=O)CC(N2CCC(C(N)=O)CC2)C1=O (stereo not drawn)	-9	-2	.	22µM*
COc1ccccc1NC(=O)N1CCCC(CNC(=O)c2ccccc2Cl)C1 (stereo not drawn)	27	0	15%	-13%
COc1cccc(C(=O)Nc2nc3ccccc3s2)c1	57*	35*	-9%	-20%
COc1ccc(-c2cc(C(=O)Oc3ccc(Br)cc3)c3ccccc3n2)cc1	.	.	-2%	9%
O=C(c1cc2nc(-c3ccco3)cc(C(F)(F)F)n2n1)N1CCCCCC1	18	4	.	35µM*
COC(=O)c1ccc(NC(=O)CN(c2cccc(C(F)(F)F)c2)S(C)(=O)=O)cc1	.	.	?	0%
Cc1ccc2c(N)c(C#N)sc2n1	39	22*	35%	9%
Cc1nccn1-c1c2c(c(C#N)c3nc4ccccc4n13)CCC2	-10	2	-23%	25µM*
O=C(Nc1ccc2c(c1)OCO2)c1cccs1	197*	61*	34%	-2%

Compound activity (PubChem BioAssay)
